Drawing on PubChem BioAssay (NCI), this text covers growth for seven molecules.

The panel holds about 83,000 compounds, 20% with a hit somewhere; the sample as a whole holds those more often.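 Testing used 96-well plates and a 48-hour single-concentration exposure. Example: -40 means 40% of the starting cells died.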 The source made the active and inactive calls. The calls were made as follows: active = growth percent below 10; inactive = the rest.

Some test systems named below: NCI-H23 lung; NCI-H226 lung; NCI-H322M lung; HOP-62 NSCLC; NCI-H460 lung; HOP-92 NSCLC; NCI-H522 lung; A549/ATCC NSCLC; 786-0 renal; DU-145 prostate; K-562 leukemia; MALME-3M melanoma; MDA-MB-231 breast; RXF 393 renal; SF-268 CNS; SF-295 CNS; SF-539 CNS; UACC-257 melanoma; M14 melanoma.
What all share (assay): NCI-60 one-dose screen, 48 h (100 = growth as untreated, 0 = no growth, -100 = all killed)
Conditions in all cases: 10 µM unless noted

Consider `NC(=O)c1c(NC(=O)c2ccccn2)sc2c1CCC(=O)C2`, for which the growth in the test on NCI-H23 lung was 17.2% (inactive); in the test on NCI-H226 lung, 70.7% (inactive); in the test on NCI-H322M lung, 94.3% (inactive); in the test on HOP-62 NSCLC, 81% (inactive); in the test with NCI-H460 lung, 71.2% (inactive); in the test on HOP-92 NSCLC it was 15.9% (inactive). The growth in the test on NCI-H522 lung was -13.5% (active); in the test with A549/ATCC NSCLC, 60.6% (inactive); with 786-0 renal it was 89.4% (inactive); with DU-145 prostate, 91.5% (inactive); in the test with K-562 leukemia, 10.1% (inactive); in the test with MALME-3M melanoma it was 49.4% (inactive). Besides, the growth is 7.89% (active) in the test on MDA-MB-231 breast; 21.5% (inactive) with RXF 393 renal; 21% (inactive) in the test with SF-268 CNS; 66.3% (inactive) with SF-295 CNS; 1.9% (active) with SF-539 CNS; 46.9% (inactive) in the test on UACC-257 melanoma. Besides, the growth in the test on M14 melanoma was 22.5% (inactive).
Turning to `CCCCOC(=O)c1ccc(NC(=O)C(C)N2CCOCC2)cc1` (stereo not drawn), the growth in the test on NCI-H23 lung is 98.5% (inactive); in the test on NCI-H226 lung, 84.3% (inactive); with NCI-H322M lung it was 95.7% (inactive); in the test with HOP-62 NSCLC it was 99.5% (inactive); with NCI-H460 lung, 105% (inactive); in the test with HOP-92 NSCLC it was 76.7% (inactive). The growth in the test on NCI-H522 lung is 67.9% (inactive); with A549/ATCC NSCLC it was 97.3% (inactive); in the test on 786-0 renal, 99.1% (inactive); in the test on DU-145 prostate, 107% (inactive); with K-562 leukemia it was 91.1% (inactive); with MALME-3M melanoma, 91.8% (inactive). For the same molecule, the growth is 102% (inactive) with MDA-MB-231 breast; 102% (inactive) with RXF 393 renal; 103% (inactive) with SF-268 CNS; 101% (inactive) in the test on SF-295 CNS; 102% (inactive) with SF-539 CNS; 98.3% (inactive) in the test on UACC-257 melanoma. For the same molecule, in the test with M14 melanoma, the growth was 93.7% (inactive).
For the molecule `CCOc1ccc(S(=O)(=O)c2ccc(C)cc2)c2c1no[n+]2[O-]`, the growth is 82.4% (inactive) in the test on NCI-H23 lung; 77.2% (inactive) in the test with NCI-H226 lung; 92.7% (inactive) with NCI-H322M lung; 101% (inactive) with HOP-62 NSCLC; 86.4% (inactive) in the test on NCI-H460 lung; 36.5% (inactive) in the test on HOP-92 NSCLC. The growth in the test with NCI-H522 lung was 57.1% (inactive); with A549/ATCC NSCLC it was 97.2% (inactive); in the test on 786-0 renal, 79.6% (inactive); with DU-145 prostate, 86.2% (inactive); with K-562 leukemia, 46.1% (inactive); in the test on MALME-3M melanoma, 81.3% (inactive). For the same molecule, the growth in the test with MDA-MB-231 breast is 81.2% (inactive); with RXF 393 renal, 81.8% (inactive); in the test on SF-268 CNS it was 99.1% (inactive); with SF-295 CNS, 82.9% (inactive); in the test on SF-539 CNS, 87% (inactive); with UACC-257 melanoma, 95.8% (inactive). In the test with M14 melanoma, the growth was 93.4% (inactive).
On to `CCN1CCN(c2ccc(Nc3cc(-c4cccnc4Nc4c(Cl)c(OC)cc(OC)c4Cl)ncn3)cc2)CC1`, for which the growth in the test on NCI-H23 lung is 63.8% (inactive); in the test with NCI-H226 lung, 47% (inactive); in the test with NCI-H322M lung, 68.7% (inactive); with HOP-62 NSCLC it was 40.6% (inactive); with NCI-H460 lung, 23.7% (inactive); with HOP-92 NSCLC it was 54.5% (inactive). The growth was 75.9% (inactive) in the test with NCI-H522 lung; 39.9% (inactive) with A549/ATCC NSCLC; 89.2% (inactive) in the test with 786-0 renal; 62.9% (inactive) in the test on DU-145 prostate; 44.5% (inactive) in the test with K-562 leukemia; 76.2% (inactive) in the test with MALME-3M melanoma. For the same molecule, the growth with MDA-MB-231 breast is 85.8% (inactive); with RXF 393 renal, 34.3% (inactive); in the test with SF-268 CNS, 65.1% (inactive); with SF-295 CNS, 79.5% (inactive); in the test with SF-539 CNS, 47.1% (inactive); with UACC-257 melanoma it was 91.6% (inactive). Also, the growth with M14 melanoma is 72.9% (inactive).
For `CN(C)c1ccc(/C=C/c2c(F)cccc2F)cc1`, the growth was 83.9% (inactive) in the test on NCI-H23 lung; 94.1% (inactive) in the test on NCI-H226 lung; 92.7% (inactive) in the test on NCI-H322M lung; 74.4% (inactive) in the test with HOP-62 NSCLC; 107% (inactive) with NCI-H460 lung; 81% (inactive) in the test on HOP-92 NSCLC. Also, the growth in the test with NCI-H522 lung was 76.4% (inactive); in the test on A549/ATCC NSCLC, 82.6% (inactive); in the test with 786-0 renal, 105% (inactive); in the test on DU-145 prostate, 105% (inactive); with K-562 leukemia, 115% (inactive); with MALME-3M melanoma, 90.1% (inactive). Moreover, the growth with MDA-MB-231 breast was 110% (inactive); in the test on RXF 393 renal it was 108% (inactive); in the test with SF-268 CNS, 93.7% (inactive); with SF-295 CNS, 96.6% (inactive); in the test with SF-539 CNS it was 98.3% (inactive); with UACC-257 melanoma, 89% (inactive). Besides, the growth in the test with M14 melanoma is 93.2% (inactive).
Regarding `C=C1c2c(C)nn(-c3ccc(N)cc3)c2N(C)C23CC1C1(C)c4c(C)nn(-c5ccc(N)cc5)c4N(C)C(C)(CC12)C3` (stereo not drawn), the growth is 93.6% (inactive) in the test on NCI-H23 lung; 71.2% (inactive) with NCI-H226 lung; 92.1% (inactive) in the test on NCI-H322M lung; 88.3% (inactive) in the test on HOP-62 NSCLC; 57.2% (inactive) in the test on NCI-H460 lung; 90.2% (inactive) in the test with HOP-92 NSCLC. In addition, the growth in the test with NCI-H522 lung was 62.3% (inactive); with A549/ATCC NSCLC it was 50.1% (inactive); in the test with 786-0 renal, 81.1% (inactive); in the test on DU-145 prostate, 81.4% (inactive); with K-562 leukemia, 42.9% (inactive); with MALME-3M melanoma, 102% (inactive). Moreover, the growth in the test on MDA-MB-231 breast was 89.2% (inactive); in the test with RXF 393 renal, 71.7% (inactive); in the test on SF-268 CNS, 76.5% (inactive); with SF-295 CNS, 52.5% (inactive); in the test on SF-539 CNS, 100% (inactive); with UACC-257 melanoma it was 72.5% (inactive). The growth with M14 melanoma was 61.6% (inactive).
Turning to `C=C1C(=O)O[C@H]2[C@H]1CC/C(COC(=O)NCc1ccc(Cn3c(=O)sn(CCCCl)c3=O)cc1)=C\CC[C@@]1(C)O[C@@H]21`, the growth in the test with NCI-H23 lung is 70.8% (inactive); in the test with NCI-H226 lung, 58.7% (inactive); in the test on NCI-H322M lung, 88.8% (inactive); with HOP-62 NSCLC, 87.2% (inactive); with NCI-H460 lung, 101% (inactive); in the test on HOP-92 NSCLC, -53.8% (active). The growth is -89.7% (active) in the test on NCI-H522 lung; 90.5% (inactive) in the test on A549/ATCC NSCLC; 38.1% (inactive) in the test with 786-0 renal; 8.01% (active) in the test with DU-145 prostate; 0.0582% (active) in the test on K-562 leukemia; -57.1% (active) in the test with MALME-3M melanoma. The growth was 14.4% (inactive) with MDA-MB-231 breast; -76.7% (active) with RXF 393 renal; 44.5% (inactive) with SF-268 CNS; 101% (inactive) in the test on SF-295 CNS; -7.17% (active) with SF-539 CNS; 10.4% (inactive) with UACC-257 melanoma. Also, in the test with M14 melanoma, the growth was 5.43% (active).
